Source: PubChem BioAssay (National Center for Advancing Translational Sciences (NCATS))
In the library only some 8.1% were active in any assay of this set; here they are far more common.
Gal4-VP16 FLuc – inhibits Gal4-VP16 luciferase reporter, ROR gamma counter-screen; Drosophila S2 Gal4-VP16 UAS-luciferase, luminescence, 20 h; hit rate 3.5% among 310,000; Potency, µM (titrated, usually from 53.6 µM), without a hit: at the highest dose activity, negative = inhibition, hits mostly inhibitors;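 note: Gal4-VP16 expression switched on by copper sulfate through the metallothionein promoter; % is set by controls: 0 for no effect and ±100 for the full control effect; nearly all actives have a fitted effect of over 50% in size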
RORg inh – blocks mouse ROR gamma transcriptional activity; P51450; Drosophila S2 Gal4-RORgamma UAS-luciferase reporter, 20 h; Potency, µM (top dose mostly 53.6 µM), for the others: at the top dose activity change, negative = inhibition, hits mostly inhibitors; hit rate 5.4% among 310,000; AID 2551; note: % is set by controls: 0 for no effect and ±100 for the full control effect; nearly all actives have a fitted effect of over 60% in size
Target sequence (P51450 whole entry, looked up, the tested form may be a part): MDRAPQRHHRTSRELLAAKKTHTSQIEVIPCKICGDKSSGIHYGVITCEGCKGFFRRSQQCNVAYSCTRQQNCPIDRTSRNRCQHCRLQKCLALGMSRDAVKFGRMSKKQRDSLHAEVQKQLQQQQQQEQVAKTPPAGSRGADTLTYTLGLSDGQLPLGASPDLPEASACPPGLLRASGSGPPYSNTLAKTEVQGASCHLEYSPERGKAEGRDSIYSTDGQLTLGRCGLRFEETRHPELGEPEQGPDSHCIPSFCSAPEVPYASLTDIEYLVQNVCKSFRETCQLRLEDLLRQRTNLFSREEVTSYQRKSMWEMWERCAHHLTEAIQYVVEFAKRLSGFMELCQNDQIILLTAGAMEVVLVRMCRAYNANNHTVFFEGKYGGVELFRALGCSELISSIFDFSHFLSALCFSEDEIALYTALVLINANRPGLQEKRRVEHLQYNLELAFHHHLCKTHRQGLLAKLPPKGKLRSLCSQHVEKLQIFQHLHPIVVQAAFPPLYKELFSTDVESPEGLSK
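ROR gamma transcriptional activity was tracked as Gal4-UAS luciferase output in stably transfected Drosophila Schneider cells, with compound added 1 hr before 700 uM copper sulfate induction and a 20 hr ambient-temperature incubation.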
Epigenetic derep – regulators of epigenetic silencing causing reporter derepression in mouse cells; Potency, µM (doses to about 53.9 µM), inactives show at the highest dose GFP activation, actives largely listed as activators; hit rate 0.2% among 280,000; murine LDR cells, GFP reporter derepression, 30 h; AID 1865; note: % of control where 0% means no effect; nearly all actives have a fitted effect of over 60% in size
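Readout is the number of GFP-expressing murine LDR cells, counted by cytometry following washing. Cells were treated with compound for 30 h at 37 C; the stably integrated CMV-GFP locus is normally silent.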
PINK1 expr mod – modulators of PINK1 expression; PINK1 immunofluorescence, high-content cytometry, 24 h; Potency, µM (titrated, usually from 76.6 µM), inactives show at the highest dose activation (PINK1 increase), most hits filed as activators; hit rate 0.2% among 410,000; AID 624263; active = well fitted activation curve with a large enough effect; inconclusive = small, poorly fitted or top-dose-only effect; cell line not stated here; note: % of control where 0% means no effect; nearly all actives have a fitted effect of over 65% in size
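Stable cell line, 250 cells/well, 12 h attachment; compounds pinned at 5 concentrations, 24 h; CCCP control. Fixed with nuclear dye, primary antibodies 12 h at 10 degrees C, secondary plus cell stain; laser-scanning cytometer read.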
ClpP mod – qHTS Assay for Activators of ClpP; ATP-dependent Clp protease proteolytic subunit (Bacillus subtilis (strain 168)), P80244; purified B. subtilis ClpP, FRET peptide cleavage, 20 min; Potency, µM (highest dose often 57.5 µM), for the others: top-dose activity change, negative = active; hit rate 1.9% among 340,000; AID 651965, 2013; active = well fitted falling curve with a large enough effect; inconclusive = small, poorly fitted or top-dose-only effect; inactive = no such curve, though single readings can be large or run the other way; note: the source files actives as falling curves though it sought activators and does not explain the sign; nearly all actives have a fitted effect of over 65% in size
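Purified B. subtilis ClpP, 10 microg/mL final in Tris/HCl pH8 with KCl, BSA, glycerol and Tween-20, cleaved an Abz/nitrotyrosine-quenched decapeptide. Fluorescence (ex 320, em 430) was read at 0 and 20 min at room temperature. Delta was normalized to 5.8 microM ADEP and DMSO/no-enzyme controls.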
Sfp PPTase inh – inhibitors of Bacillus subtilis Sfp phosphopantetheinyl transferase; Q9F4F7; Biochemical Sfp PPTase activity, qHTS; Potency, µM, without a hit: largest response in the series, negative = inhibition, usual class: inhibitors; hit rate 3.5% among 310,000; AID 1490;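 note: the enzyme is Sfp with the accession as filed and its product quenches rhodamine fluorescence; 0% = enzyme reaction without inhibitor and -100% = no enzyme wells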
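After 15 min at room temperature with compound, 15 nM Sfp received 5 uM rhodamine-CoA plus 12.5 uM BHQ-2-ybbR (50 mM Hepes pH 7.6, 10 mM MgCl2). Rate came from the fluorescence difference over 30 min, ex 525/em 598 nm.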
* = called active by the depositor; ? = inconclusive; . = no result shown; [ ] = remark or other dose. Unless noted, calls come from the whole dose curve; as a rule, active = well fitted curve in the direction sought with a large enough effect; inconclusive = small, poorly fitted or top-dose-only effect, or another doubt; inactive = no such curve, though single readings can be large; an effect the other way counts as inactive or inconclusive. Potency is the fitted concentration of half-maximal effect.

SMILES | Gal4-VP16 FLuc | RORg inh | Epigenetic derep | PINK1 expr mod | ClpP mod | Sfp PPTase inh
O=C(CS(=O)(=O)c1cccc2nsnc12)NCc1ccccc1Cl | . | . | 0% | -3% | -3% | .
CC1(C)Cc2c(sc3c2C(=O)N(c2ccccc2)C2=NCCN23)CS1 | 0% | -11% | -1% | -1% | -28% | 89µM*
COc1ccccc1-c1nc2c(c(SCc3ccc(F)cc3Cl)n1)Cc1c(CO)cnc(C)c1O2 | . | . | 3% | 1% | 1% | .
COc1ccc(-c2nc3ccc(NC(=O)CO)cc3c(=O)n2Cc2cccc(Cl)c2)cc1COc1ccc(NC(C)=O)cc1 | . | . | . | 1% | ? | .
CCN(CC)CCCC(C)NC(=O)c1ccc(-n2c(=O)c(=O)[nH]c3ccccc32)cc1 (centres undefined) | . | . | -4% | . | . | .
O=C(NCCS(=O)(=O)N1CCN(c2ccc(F)cc2)CC1)C(c1ccccc1)c1ccccc1 | . | . | 2% | 3% | -4% | .
COc1ccc2c(c1)cc1c(=O)n(CC(=O)NC(C)C)nc(C)n12 | . | . | 1% | 3% | 1% | .
CCC1(C)Cc2c(C#N)c(N)sc(=S)c2CO1 (centres undefined) | -14% | -26% | 3% | -1% | -4% | 13µM*
CCOc1ccccc1NC(=O)Cn1cc(C(=O)c2cccc(OC)c2)c(=O)c2ccc(C)nc21 | . | . | ? | 26% | -3% | .
O=C(N/N=C/c1ccc(O)c(O)c1O)/C(=C/c1ccc([N+](=O)[O-])cc1)NC(=O)c1ccccc1 | -5% | -38% | 0% | -1% | 1% | 45µM*
S=C(Nc1ccc2cn[nH]c2c1)Nc1ccc(Cl)cc1Cl | 18% | -33% | -2% | 1% | -11% | 16µM*
O=C(C=Cc1cccs1)c1cccs1 | . | . | . | -2% | . | .
COc1cccc(C(C)NC(=O)Nc2cc(Cl)ccc2OC)c1 (centres undefined) | -23% | -36% | 2% | 2% | . | 18%
O=C1CC(c2ccc3c(c2)OCCO3)Oc2ccc([N+](=O)[O-])cc21 (centres undefined) | 13µM* | 11µM* | . | -1% | -1% | 4%
CC(C)(C)[Si](C)(C)c1c2c(nc3ccc(OCc4ccccc4)cc13)-c1cccc(=O)n1C2 | -5% | 0% | 1% | . | . | 56µM*
COc1ccc(C2CC(c3ccc(OC)cc3)n3nc(NC(=O)c4cccs4)nc3N2)cc1 (centres undefined) | ? | 5µM* | 0% | 3%[38.3 µM] | ? | 9%
COc1cc(COc2ccc3c(C)c(Cc4ccccc4)c(=O)oc3c2)cc(OC)c1OC | 1% | 2% | -3% | 1% | -1% | 14%
CCCc1nc2ccccc2c(NC(=O)CN(CC)CC)c1CC | 0% | -4% | 0% | -1% | . | 56µM*
O=C(CSc1ccc2ccccc2c1)N1CCN(c2ccc(O)cc2)CC1 | -18% | 1% | -7% | -2% | -1% | 50µM*
CC1CC(=O)NN=C1c1cccs1 (centres undefined) | -22% | ? | ? | 0% | -3% | 6%
COc1ccc(-c2c3c([nH]c(=S)c2C#N)CCC3)cc1 | ? | -100% | -1% | 0% | -23% | 22µM*
C/C=C1\COC(C(=O)NC)(C(F)(F)F)C=C1C=C1CCCCC1 (centres undefined) | ? | ? | . | . | . | -7%
COc1ccc(-c2cc(C(F)(F)F)n3nc(C(=O)Nc4cccc(C(F)(F)F)c4)c(Br)c3n2)cc1 | . | . | -2% | 0% | -1% | .
CCOc1cccc(CNC(=O)c2ccc(N3CCCC3)c(NC(=O)NCc3ccc(F)cc3)c2)c1 | . | . | -3% | 4% | -4% | .
CCN1C(=O)c2cccc3c(S(=O)(=O)N(C(=O)c4ccncc4)c4ccc(OC)cc4)ccc1c23 | 7.9µM* | ? | 0% | 2% | ? | -2%
SMILES | Gal4-VP16 FLuc | RORg inh | Epigenetic derep | PINK1 expr mod | ClpP mod | Sfp PPTase inh
Cc1c(Cc2ccccc2)c(=O)oc2cc(OCc3nn[nH]n3)ccc12 | 4% | 31% | -7% | 0% | 73% | 79µM*
Cc1ccnc(NC(c2ccccc2F)c2ccc3cccnc3c2O)c1 (centres undefined) | . | . | 2% | 2% | -4% | .
O=C(Nc1ccc(F)cc1)c1nc[nH]c1C(=O)Nc1ccc([N+](=O)[O-])cc1 | 7.1µM* | 5µM* | 1% | 4% | . | 8%
Cc1ccncc1C(=O)O | -3% | 10% | . | . | . | 12%
CCOc1ccc(NC(=O)c2nn(C)c3c2CS(=O)(=O)c2ccccc2-3)cc1 | . | . | 0% | 0% | ? | .
O=C(NCCCn1ccnc1)c1ccc(-c2ccccc2)cc1 | 4% | 21% | . | 3% | -1% | 12%
